ClpP mod: qHTS Assay for Activators of ClpP. ATP-dependent Clp protease proteolytic subunit (Bacillus subtilis (strain 168)), P80244. purified B. subtilis ClpP, FRET peptide cleavage, 20 min. Potency, µM (highest dose often 57.5 µM), for the others: top-dose activity change, negative = active. 340,000 compounds, 1.9% hits; active means well fitted falling curve with a large enough effect; inconclusive means small, poorly fitted or top-dose-only effect; inactive means no such curve, though single readings can be large or run the other way; further: the source files actives as falling curves though it sought activators and does not explain the sign; nearly all actives have a fitted effect of over 65% in size
Target sequence (P80244 whole entry, looked up): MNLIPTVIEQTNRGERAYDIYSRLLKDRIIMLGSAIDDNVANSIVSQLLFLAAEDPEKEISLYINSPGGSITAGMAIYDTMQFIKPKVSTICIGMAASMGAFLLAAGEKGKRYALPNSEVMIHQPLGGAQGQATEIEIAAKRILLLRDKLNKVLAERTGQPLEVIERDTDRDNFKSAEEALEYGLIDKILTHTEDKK
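ClpP 10 microg/mL final, pH 8 Tris/KCl buffer with BSA, glycerol, Tween-20; compound pinned in; FRET-FV substrate; RT 20 min; Ex320/Em430; ΔFRET vs ADEP 5.8 microM, DMSO, no enzyme.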
TDP1 cell CPT: DT40-hTDP1 cell growth loss with CPT; chicken DT40 Tdp1-/-;hTDP1 cells + 20 nM CPT, ATP luminescence, 48 h; Potency, µM (series often up to 46.2 µM), inactives show at the top dose activity change, negative = growth inhibition, usual class: inhibitors; 420,000 compounds, 12% hits; AID 686979; further: on the % scale 0 is the no-effect control and ±100 the full control effect; nearly all actives have a fitted effect of over 55% in size
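Chicken DT40 Tdp1-/- cells complemented with human TDP1, 400 cells/well, exposed to compounds plus 20 nM camptothecin for at least 48 h at 37 C; viability read as ATP content by CellTiter-Glo luminescence.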
TDP1 inh: blocks human tyrosyl-DNA phosphodiesterase 1. Q9NUW8. Potency, µM (highest dose often 130 µM), for the others: at the highest dose activity change, negative = inhibition, most hits filed as inhibitors. 350,000 compounds, 0.28% hits. recombinant TDP1, AlphaScreen DNA substrate cleavage; further: on the % scale 0 is the no-effect control and ±100 the full control effect; nearly all actives have a fitted effect of over 40% in size
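Signal: AlphaScreen proximity between streptavidin donor and anti-FITC acceptor beads on intact substrate. Reaction: Tdp1 1 nM, substrate 15 nM final, 5 min RT after 15 min compound preincubation.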
TDP1 cell noCPT: qHTS for Inhibitors of human tyrosyl-DNA phosphodiesterase 1 (TDP1): qHTS in cells in absence of CPT. DT40 Tdp1-/- hTDP1 cells, no CPT, ATP luminescence, 48 h. Potency, µM (highest dose often 46.2 µM), for the others: at the highest dose activity change, negative = growth inhibition, usual class: inhibitors. 420,000 compounds, 15% hits; further: on the % scale 0 is the no-effect control and ±100 the full control effect; nearly all actives have a fitted effect of over 55% in size
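No-CPT arm: Tdp1-/-;hTDP1 DT40 cells (400/well) plus compounds, incubated ≥48 hr at 37 °C. Readout CellTiter-Glo luminescence.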
An asterisk follows results filed as active; ? = inconclusive; . = not tested or not shown; [ ] = another dose, or the depositor's remark. In the library only some 17% were active in any assay of this set; here they are far more common. Unless noted, the call rests on the fitted dose curve; in most records, active means well fitted curve in the direction sought with a large enough effect; inconclusive means small, poorly fitted or top-dose-only effect, or another doubt; inactive means no such curve, though single readings can be large; an effect the other way counts as inactive or inconclusive. Potency means the concentration at half of the fitted maximal effect.

SMILES	ClpP mod	TDP1 cell CPT	TDP1 inh	TDP1 cell noCPT
CN1CCN(CCCNC(=O)c2ccc(CSCc3cccc(Cl)c3)o2)CC1	14µM*	?	6%	?
COc1ccc(CNC(=S)Nc2ccc3nc(N4CCOCC4)cc(C)c3c2)cc1	4%	21µM*	10%	?
COc1ccc(NC(=O)C2CCN(S(=O)(=O)c3ccc4c(c3)CCCC(=O)N4)CC2)c(OC)c1	-2%	.	5%	.
c1ccc2c(c1)[nH]c1nc(SCCN3CCOCC3)nnc12	-3%	-21%	8%	?
Cc1nn(CCCC(=O)NCCc2ccc(Cl)cc2)c(=O)c2c1sc1ccccc12	-10%	?	6%	?
O=C(COC(=O)/C=C/c1ccc(OC(F)F)cc1)NC1CCCCCC1	-8%	-1%	0%	-30%
COC(=O)c1ccc(C(NC(=O)OCc2ccccc2)/C(F)=C/[C@@H](C)C(=O)N[C@@H](CO)Cc2ccccc2)cc1 (some centres undefined)	.	.	6%	.
Cc1ccc2nc(-c3cccs3)c(Nc3c(C)cccc3C)n2c1	28µM*	23µM*	10%	26µM*
Cc1c(-c2ccn[nH]2)cc(NC(=O)c2ccc(Cl)cc2)c(=O)n1N	.	7%	6%	-23%
O=C(Nc1cccnc1)c1ccc(Cl)c(S(=O)(=O)N2CCc3ccccc32)c1	.	22%	6%	-18%
COc1cccc(CNC(=O)Cc2c(C)c3c(cc(C)c4c(C)c(C)oc43)oc2=O)c1	5%	-14%	2%	-5%
Cc1cccn2cc(-c3ccc(S(=O)(=O)N4CCCCC4)cc3)nc12	.	?	-6%	?
Cc1cccc(N2CCN(C(=S)NC3CCCCC3)CC2)c1C	-1%	?	4%	16µM*
O=C(Nc1ccc(F)cc1)N1CCN(c2ccc3nnc(-c4ccc(F)cc4)n3n2)CC1	-9%	?	3%	?
Cc1cc2ccccn2c1C(=O)c1ccc(Cl)c([N+](=O)[O-])c1	-1%	21µM*	5%	?
COc1ccc(N2CCN(C(=O)c3cc(=O)c4cc(C)cc(C)c4o3)CC2)cc1	.	13µM*	.	?
Cc1cccc2cc(CN(Cc3nnnn3C3CCCC3)C3CCCCC3)c(=O)[nH]c12	-7%	21µM*	.	?
Cc1ccc2nc(/C(C#N)=C/c3ccccc3C(=O)O)[nH]c2c1	.	24%	.	3%
CCCCNC(=O)COC(=O)c1ccc(Cl)c(S(N)(=O)=O)c1	14µM*	4%	8%	-2%
COc1ccc2c(c1)/C(=C\c1cccc(/C=C3/C(=O)Nc4ccc(OC)cc43)n1)C(=O)N2	1%	1.6µM*	.	1.8µM*
COc1cccc(NC(=S)N(Cc2cccc(Br)c2)CC2CCC(C(=O)O)CC2)c1 (centres undefined)	.	?	3%	-23%
CC(C)Cn1c(-c2cccs2)nc2nc3ccccc3nc21	31%	16µM*	-8%	15µM*
O=S(=O)(NCc1ccc2c(c1)OCO2)c1ccc(F)c(F)c1	.	-3%	3%	-5%
COc1cccc(CNC(=O)Cc2ccc(NC(=O)N3CCSc4ncccc43)cc2)c1OC	-13%	?	6%	?
Cc1cc2cc(CN(Cc3ccc4c(c3)OCO4)Cc3nnnn3C3CCCC3)c(=O)[nH]c2cc1C	-10%	16µM*	6%	13µM*
SMILES	ClpP mod	TDP1 cell CPT	TDP1 inh	TDP1 cell noCPT
C/C(=N/Nc1cc(-c2ccccc2)nc(-c2ccccc2)n1)c1ccc(O)cc1	-12%	16µM*	-6%	13µM*
COc1ccc(Cl)cc1C=CC=Nc1ccccc1O	-20%	23µM*	.	18µM*
O=C(NC1CCCc2ccccc21)C1CCN(C(=O)c2sccc2-n2cccc2)CC1 (centres undefined)	-1%	15µM*	9%	?
CCN1C(=O)c2ccccc2Sc2ccc(NC(=O)Nc3ccccc3OC)cc21	-10%	?	8%	?
COc1cc(C2=NOC(C(=O)Nc3ccc(C(C)=O)cc3)C2)cc(OC)c1OC (centres undefined)	0%	-21%	1%	-5%
Cc1noc(C)c1COC(=O)c1ccc(S(=O)(=O)NCc2ccco2)cc1	-1%	16µM*	4%	?
Cc1cc(C(=O)N/N=C/c2cc(Br)cc([N+](=O)[O-])c2O)c2ccccc2n1	-2%	?	11%	?
CCOC(=O)c1nc(NCc2cccc(OC)c2)c2ccccc2n1	-2%	?	5%	16µM*
COc1ccc(N(C(=O)c2ccccc2C)S(=O)(=O)c2ccc(C)cc2)cc1	-2%	12µM*	2%[2.28 µM]	?
O=C(Nc1nc(-c2ccccc2)cs1)c1ccc2c(=O)n3c(nc2c1)CCCCC3	-9%	16µM*	3%	8.2µM*
COC(=O)[C@@]12CCCCN1[C@H](c1ccc(-c3cccc(Cl)c3)cc1)[C@@H]1C(=O)N(C)C(=O)[C@@H]12	-1%	21µM*	1%	13µM*
CCc1nn2c(=O)cc(COC(=O)c3ccccc3NC(=O)COc3ccccc3C)nc2s1	-15%	4.1µM*	-1%	5.2µM*
Cc1n[nH]c(=O)nc1N/N=C/c1ccc(O)c([N+](=O)[O-])c1	-3%	-12%	2%	?
CCN(CC)CCOc1ccc2c(c1)C(=NO)c1cc(OCCN(CC)CC)ccc1-2	-1%	18µM*	-5%	18µM*
COc1ccc(NC(=O)c2sc3nc(N4CCOCC4)c4c(c3c2N)CCCC4)c(OC)c1	-24%	-4%	1%	-6%
CCOC(=O)c1c(-c2ccccc2)cn2c(C)cc(C)nc12	.	7%	-3%	-11%
O=c1n(Cc2ccccc2)c(O)c2n1Cc1ccccc1N=C2c1ccccc1	1%	0%	.	?
COc1ccc(/C=C/C(=O)NC2CCCCCCC2)cc1S(=O)(=O)N1CCOCC1	1%	21µM*	0%	21µM*
COc1ccc(C(C)=O)cc1CSc1nnc2c(Cl)cc(Cl)cn12	-25%	-17%	3%	6%
Cc1ccc2c(CC(=O)N3CCN(c4cccc(Cl)c4)CC3)coc2c1	0%	?	5%	?
COC(=O)c1ccc(COC(=O)c2ccc(C)c(S(=O)(=O)N3CCCCC3)c2)cc1	.	29µM*	2%	?
Cc1nnc(-c2cccc(Br)c2)c2cn(-c3cccc(Br)c3)nc12	1%	?	-5%	16µM*
CC(=O)c1ccc(NC(=O)C2=CC(c3ccco3)=NS(=O)(=O)N2C)cc1	-2%	-11%	4%	-3%
Cc1ccc(S(=O)(=O)N2CCC(C(=O)O)CC2)cc1	.	-7%	0%	1%
CCS(=O)(=O)Nc1cccc(C2=NN(C(=O)c3ccco3)C(c3ccco3)C2)c1 (centres undefined)	.	4.6µM*	11%	2.6µM*
Nc1nc(NCCc2ccc(O)cc2)nc2nc(-c3ccco3)nn12	.	15µM*	13%	12µM*
